Cav32 inh: blocks human Cav3.2 T-type calcium channel; O95180; Cav3.2-expressing cells, Fluo-4 calcium fluorescence FDSS; hits give low values; B-score at 10 µM; hit rate 4% among 100,000; AID 449739;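 active = single-dose well whose peak fluorescence ratio is a statistical outlier from its plate by either plate-standardised score or position-corrected B-score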
CYP2C9 inhib: blocks human cytochrome P450 2C9 | P11712 | CYP2C9 Supersomes, luciferin-H conversion, luminescence | inhibition, % at 5 µM | hit rate 20% among 96,000;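 active = blocking of liver enzyme CYP2C9 beyond about 50% at 5 µM, limit read from the data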
Target sequence (P11712 whole entry, looked up): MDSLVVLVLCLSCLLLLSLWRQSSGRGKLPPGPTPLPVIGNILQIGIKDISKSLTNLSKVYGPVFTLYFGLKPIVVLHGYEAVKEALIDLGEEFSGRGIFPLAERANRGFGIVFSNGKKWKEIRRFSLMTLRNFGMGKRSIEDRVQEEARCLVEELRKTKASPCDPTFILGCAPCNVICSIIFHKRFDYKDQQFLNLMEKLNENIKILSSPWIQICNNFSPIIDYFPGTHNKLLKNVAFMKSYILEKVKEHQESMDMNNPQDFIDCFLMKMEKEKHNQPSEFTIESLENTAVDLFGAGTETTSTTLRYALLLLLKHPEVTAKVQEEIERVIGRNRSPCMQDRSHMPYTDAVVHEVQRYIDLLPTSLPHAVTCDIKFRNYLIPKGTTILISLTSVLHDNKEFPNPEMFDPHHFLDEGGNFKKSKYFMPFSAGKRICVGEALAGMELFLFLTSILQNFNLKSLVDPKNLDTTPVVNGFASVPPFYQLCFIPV
CYP2C19 inhib: human CYP2C19 inhibition | P33261 | CYP2C19 Supersomes, luciferin-H EGE luminescence, 30 min | inhibition, % at 5 µM | hit rate 21% among 96,000 | AID 778;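 active = CYP2C19 inhibition above a set limit at 5 µM in the primary screen, cut at about 50% in these data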
CYP2C9 act: activators of human CYP2C9; recombinant CYP2C9, luciferin-H conversion, luminescence; hits give high values; factor 1 = untreated enzyme, 0 = blocked; hit rate 1.4% among 96,000; AID 1024; activation factor at 5 µM; P11712;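 active = activation factor of 2 or more for CYP2C9 at a 5 µM dose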
CYP2C19 activ: cytochrome P450 2C19 (human) activation | activation factor at 5 µM | 96,000 tested, under 10 active | recombinant CYP2C19, luciferin-H EGE luminescence; hits give high values; 0 = fully inhibited enzyme, 1 = untreated enzyme | P33261;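 active = activation factor of at least 2 at 5 µM in the primary screen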
Pyk2 oligo antag: blocks oligomerization of human Pyk2 in cells; Q14289; Q293 cells, Pyk2 FERM NanoBiT luminescence; hits give low values; z-score (the deposit names both 25 µM and 10 µM); hit rate 0.83% among 99,000;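 active = Z-score of -3 or lower, scaled per plate to the spread of control and sample wells; inactive = z-score above -3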;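 also: negative z-score means lost luminescence so less FERM oligomerization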
Numbers stand for hits. Most compounds without a hit are left out; they make up all but 27% or so of the library.

Results for COc1cc(O)oc1C=Nc1ccc(Cl)cc1Cl ?
Cav32 inh: inactive; CYP2C9 inhib: inactive; CYP2C19 inhib: 69; CYP2C9 act: inactive; CYP2C19 activ: inactive; Pyk2 oligo antag: inactive

What do the screens show for `COc1ccc(Br)cc1/C=c1\sc2nc(-c3ccco3)nn2c1=O`?
Cav32 inh: inactive; CYP2C9 inhib: 61; CYP2C19 inhib: 62; CYP2C9 act: inactive; CYP2C19 activ: inactive; Pyk2 oligo antag: inactive

Results for Cn1cnnc1SCc1ccc(F)c2ccccc12 ?
Cav32 inh: inactive; CYP2C9 inhib: inactive; CYP2C19 inhib: 55.6; CYP2C9 act: inactive; CYP2C19 activ: inactive; Pyk2 oligo antag: inactive

Results for O=C(NC(=S)Nc1ccccc1)c1csnn1 ?
Cav32 inh: inactive; CYP2C9 inhib: inactive; CYP2C19 inhib: inactive; CYP2C9 act: inactive; CYP2C19 activ: inactive; Pyk2 oligo antag: inactive

What do the screens show for `CCOc1ccccc1C(=O)OCC(=O)Nc1ccc(OC(F)F)cc1`?
Cav32 inh: inactive; CYP2C9 inhib: inactive; CYP2C19 inhib: 55; CYP2C9 act: inactive; CYP2C19 activ: inactive; Pyk2 oligo antag: inactive

What do the screens show for `Cc1cc(NC(=O)CSc2nc3cc4c(cc3c(=O)n2CCc2ccccc2)OCO4)no1`?
Cav32 inh: inactive; CYP2C9 inhib: inactive; CYP2C19 inhib: 59; CYP2C9 act: inactive; CYP2C19 activ: inactive; Pyk2 oligo antag: inactive

Results for COc1ccc(NC(=O)CSc2nnc(-c3ccccc3C)n2N)cc1OC ?
Cav32 inh: inactive; CYP2C9 inhib: inactive; CYP2C19 inhib: inactive; CYP2C9 act: inactive; CYP2C19 activ: inactive; Pyk2 oligo antag: inactive

What do the screens show for `CCOC(=O)c1cnc(SC)nc1Sc1ccccc1`?
Cav32 inh: inactive; CYP2C9 inhib: 60; CYP2C19 inhib: inactive; CYP2C9 act: inactive; CYP2C19 activ: inactive; Pyk2 oligo antag: inactive

What do the screens show for `CC(C)C(=O)NCCn1ccc2ccccc21`?
Cav32 inh: inactive; CYP2C9 inhib: inactive; CYP2C19 inhib: 57.2; CYP2C9 act: inactive; CYP2C19 activ: inactive; Pyk2 oligo antag: inactive

What do the screens show for `COc1ccccc1-c1cc(C(=O)NCCc2ccccc2)no1`?
Cav32 inh: inactive; CYP2C9 inhib: inactive; CYP2C19 inhib: inactive; CYP2C9 act: 3.7; CYP2C19 activ: inactive; Pyk2 oligo antag: inactive

How did Cc1ccc(CC(=O)NCc2ccc3c(c2)OCO3)cc1 do in these assays?
Cav32 inh: inactive; CYP2C9 inhib: inactive; CYP2C19 inhib: inactive; CYP2C9 act: inactive; CYP2C19 activ: inactive; Pyk2 oligo antag: inactive

Results for O=C(Nc1nnc(C(F)(F)F)s1)c1cccnc1 ?
Cav32 inh: inactive; Pyk2 oligo antag: inactive

What do the screens show for `COCC(=O)Nc1nnc(CCc2ccccc2)s1`?
Cav32 inh: inactive; CYP2C9 inhib: inactive; CYP2C19 inhib: inactive; CYP2C9 act: inactive; CYP2C19 activ: inactive; Pyk2 oligo antag: inactive

Results for CCOC(=O)Nc1oc2ccccc2c(=O)c1CN1CCOCC1 ?
Cav32 inh: inactive; CYP2C9 inhib: inactive; CYP2C19 inhib: inactive; CYP2C9 act: inactive; CYP2C19 activ: inactive; Pyk2 oligo antag: inactive

How did Cc1cc2cc(C)c3nnc(SCC(=O)NCc4ccco4)n3c2cc1C do in these assays?
Cav32 inh: inactive; CYP2C9 inhib: inactive; CYP2C19 inhib: inactive; CYP2C9 act: inactive; CYP2C19 activ: inactive; Pyk2 oligo antag: inactive

How did O=C(O)c1ccccc1OCCOCCOc1ccccc1C(=O)O do in these assays?
Cav32 inh: inactive; CYP2C9 inhib: inactive; CYP2C19 inhib: inactive; CYP2C9 act: inactive; CYP2C19 activ: inactive; Pyk2 oligo antag: inactive

Results for COc1ccccc1CNC(=O)CCc1nc2ccccc2c(=O)[nH]1 ?
Cav32 inh: inactive; CYP2C9 inhib: inactive; CYP2C19 inhib: inactive; CYP2C9 act: inactive; CYP2C19 activ: inactive; Pyk2 oligo antag: inactive

Results for CCOC(=O)c1c(NC(=O)c2ccn(CC)n2)sc2c1CCCC2 ?
Cav32 inh: inactive; CYP2C9 inhib: 68; CYP2C19 inhib: 55; CYP2C9 act: inactive; CYP2C19 activ: inactive; Pyk2 oligo antag: inactive

What do the screens show for `COC(=O)c1cccc(NC(=S)NCc2ccc(Cl)cc2)c1`?
Cav32 inh: inactive; CYP2C9 inhib: inactive; CYP2C19 inhib: inactive; CYP2C9 act: inactive; CYP2C19 activ: inactive; Pyk2 oligo antag: inactive

What do the screens show for `CC(Oc1ccc(Cl)cc1)C(=O)NCCCn1ccnc1` (configuration not stated)?
Cav32 inh: inactive; CYP2C9 inhib: 89; CYP2C19 inhib: 100; CYP2C9 act: inactive; CYP2C19 activ: inactive; Pyk2 oligo antag: inactive

What do the screens show for `COCCn1c(SCC(=O)Nc2ccc(Cl)c(S(=O)(=O)N(C)C)c2)nc2ccccc21`?
Cav32 inh: -6.22; CYP2C9 inhib: 87.1; CYP2C19 inhib: inactive; CYP2C9 act: inactive; CYP2C19 activ: inactive; Pyk2 oligo antag: inactive

What do the screens show for `COc1ccc(S(=O)(=O)N2CCN(C(=O)NC3CCCCC3)CC2)cc1OC`?
Cav32 inh: inactive; CYP2C9 inhib: inactive; CYP2C19 inhib: inactive; CYP2C9 act: inactive; CYP2C19 activ: inactive; Pyk2 oligo antag: inactive

What do the screens show for `O=C(CN1C(=O)c2cccc3cccc(c23)C1=O)N1CCN(Cc2ccc3c(c2)OCO3)CC1`?
Cav32 inh: inactive; CYP2C9 inhib: 55; CYP2C19 inhib: inactive; CYP2C9 act: inactive; CYP2C19 activ: inactive; Pyk2 oligo antag: inactive

What do the screens show for `O=C(CCCCCN1C(=O)CCC1=O)Nc1ccc(Cl)c(C(F)(F)F)c1`?
Cav32 inh: inactive; CYP2C9 inhib: inactive; CYP2C19 inhib: 69; CYP2C9 act: inactive; CYP2C19 activ: inactive; Pyk2 oligo antag: inactive

How did COc1ccc(C(=O)CSc2nnc(-c3ccoc3C)n2CC2CCCO2)cc1 (configuration not stated) do in these assays?
Cav32 inh: inactive; CYP2C9 inhib: inactive; CYP2C19 inhib: inactive; CYP2C9 act: inactive; CYP2C19 activ: inactive; Pyk2 oligo antag: inactive

Results for COc1ccc(-n2c(C)c(C(C)=O)c(C(C)=O)c2C)cc1OC ?
Cav32 inh: inactive; CYP2C9 inhib: inactive; CYP2C19 inhib: 68; CYP2C9 act: inactive; CYP2C19 activ: inactive; Pyk2 oligo antag: inactive

What do the screens show for `N#Cc1c(/N=C/c2ccc(Br)s2)sc2c1CCC2`?
Pyk2 oligo antag: inactive

How did OC(COc1c(Cl)cc(Cl)cc1Cl)CN1CCCCC1 (configuration not stated) do in these assays?
Cav32 inh: -2.9; CYP2C9 inhib: inactive; CYP2C19 inhib: inactive; CYP2C9 act: inactive; CYP2C19 activ: inactive; Pyk2 oligo antag: inactive

What do the screens show for `CCc1c(C#N)c(SCCC(=O)Nc2ccc(F)cc2)nc2c1C(=O)CC(C)(C)C2`?
Cav32 inh: inactive; CYP2C9 inhib: 97; CYP2C19 inhib: 98; CYP2C9 act: inactive; CYP2C19 activ: inactive; Pyk2 oligo antag: -3.2

Screening data: PubChem, several laboratories
